Experimental data: the supplement of paper PMC6555819

Columns and labels:
Test in all cases: PBM binding z-score (relative to random genomic background probes); higher = stronger binding; sequences stand for … in GC…GCGATTGACAGCGTAGAATGAAGG
[1] = tested on: FXR:RXRa (NR concentration 270 nM, RXRa partner concentration 90 nM)
Outline: (§1)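 The probes on custom Agilent 4×180K protein-binding microarrays were double-stranded, with 34-nt variable regions bearing direct-repeat seeds, single-nucleotide variants, half-site ablations and random human genomic background sequences. Incubation lasted 1 h with ligand-free nuclear receptor dimers in PBS pH 7.4, 2% milk, 0.02% Triton X-100, 1 mM DTT, 0.2 mg/mL BSA and 0.4 mg/ml salmon testes DNA. Antibodies against each partner (one per run) detected bound dimers, and fluorescence scans were regression-normalized. Binding z-scores take the random background probes as reference.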

[2] = tested on: LXRa:RXRa (NR concentration 270 nM, RXRa partner concentration 90 nM)
Outline: as §1

[3] = tested on: LXRa homodimer (NR concentration 270 nM)
Outline: as §1

[4] = tested on: LXRb:RXRa (NR concentration 270 nM, RXRa partner concentration 90 nM)
Outline: as §1

[5] = tested on: LXRb homodimer (NR concentration 270 nM)
Outline: as §1

[6] = tested on: PPARa:RXRa (NR concentration 270 nM, RXRa partner concentration 90 nM)
Outline: as §1

[7] = tested on: PPARg:RXRa (NR concentration 180 nM, RXRa partner concentration 90 nM)
Outline: as §1

[8] = tested on: PPARg:RXRa 270nM:90nM, anti-RXR (NR concentration 270 nM, RXRa partner concentration 90 nM)
Outline: as §1

[9] = tested on: PPARg:RXRa 30nM:10nM, anti-RXR (NR concentration 30 nM, RXRa partner concentration 10 nM)
Outline: as §1

[10] = tested on: PPARg:RXRa 90nM:30nM, anti-RXR (NR concentration 90 nM, RXRa partner concentration 30 nM)
Outline: as §1

Sequence	PBM binding z-score [1]	PBM binding z-score [2]	PBM binding z-score [3]	PBM binding z-score [4]	PBM binding z-score [5]	PBM binding z-score [6]	PBM binding z-score [7]	PBM binding z-score [8]	PBM binding z-score [9]	PBM binding z-score [10]
GCTTACGGGTCAAAGGTTATAGCTTGAATAGAAT	6.94	5.6	0.366	5.39	0.468	6.66	11.3	9.06	8.76	10.9
CCTAGTTGGTCTAGGTCACACACGCTATAGGTAC	1.54	1.66	1.3	1.68	0.465	2.18	1.42	1.53	0.318	0.958
CCAAGCAGGCCAGGGTCACTCAAGCATTTCGCTT	2.12	1.76	-0.279	1.95	-0.754	3.07	0.977	1.81	-0.229	0.599
TCTTGAAGATCAGCAGGTTAAGAAAGCTGGCCAA	0.211	0.582	-0.541	0.285	-0.955	0.856	-0.581	1.44	2.86	2.07
GCGACTGGGGCAAAGGAGGTTACCATAAGGTTGG	1.77	1.09	-0.0421	0.882	-0.261	2.06	3.15	3.93	1.89	3.87
GCAGACAGGTGAAACGCACGTAACTCAGGGTGGC	-0.552	-0.392	-0.524	-0.277	-0.898	0.511	0.771	0.0365	-0.437	-0.223
GCATATAGGTAATACAAGGTGAAAGGCCGATTGT	0.496	1.99	0.36	0.488	-0.248	1.97	2.16	2.86	1.05	2.2
TTACCAAGGTGAGCTGAGGTTGTTGATCCAACTC	0.871	-0.206	-0.484	-0.269	-1.04	0.271	-0.354	0.187	-0.357	-0.0442
TCGAGCAGGTTACCAATGGGGCATTCAGCTTTCT	0.00101	1.37	-0.694	0.999	-1	0.887	-0.242	0.245	0.211	0.322
ACAGACAGGTGATGAAGGTAACTCGGGCTATCAT	-0.17	0.107	-0.351	-0.291	-0.168	0.0611	0.471	-0.0859	-0.0607	-0.242
CGAACTAGGTCATCCAGGACAGTGTATACATTGA	4.45	2.66	0.861	2.24	0.0566	4.61	7.47	6.1	3.25	5.65
ATCCCTAGGTAAAGTTCAGTGAAAGATCGATAGA	0.939	1.71	1.52	1.19	0.53	1.8	2.37	3.48	1.57	3.25
TCGAGTAGGTTAGTCGGGGCATTCACCCAACATA	0.0292	0.103	-0.165	0.627	-0.651	0.713	0.0859	0.905	0.99	0.993
TTACCAAGGTGAGCTGACGTCGTTGATCCAACTC	-0.0042	-0.397	-0.855	-0.446	-0.946	0.149	0.0549	0.41	-0.0176	-0.026
CAAACTAGGTCACAGAGGTCAAAGCCCGTGCGTA	7.26	6.74	6.92	5.93	1.72	6.63	10.4	8.24	7	8.42
TATACCGGGTCAAAGGCCAGAGTACGAATGTCGA	5.68	5.19	1.56	3.95	1.32	6.35	8.61	7.39	6.12	7.45
TCATATAGGTAAACAGGTGAATGTCCGTAAGTTA	0.832	1.18	1.02	0.963	0.0472	2.02	2.31	3.18	3.86	3.58
ATCTAAAGGTCGTGAGGTGAGTATACAGAAAGGC	5.84	5.04	1.01	3.73	1.12	5.2	4.73	4.73	2.02	3.72
GCGACTGGGGTATCAGCAGGTTACCATAACTTAA	-0.215	0.488	-0.233	0.757	-0.459	0.871	0.146	0.0504	-0.489	-0.489
CCTCGGAGGACAACAGGAGGTCAGAGATGCCAGA	1.06	1.85	2.02	1.36	-0.479	2.08	0.895	0.272	-0.499	-0.289
AGAATGAGGTTATACGGAGATCAGGGAAGAAAGT	2.36	1.94	0.0841	1.7	0.0612	3.29	1.7	2.04	0.685	1.45
CCTCCTAGGTCAATGGTCAGCTAAAGCAGCTCGC	3.28	2.46	0.212	2.07	0.406	3.53	3.92	5.19	2.32	4.99
TTACCAAGGTGAAAAGTCGTTGATGCACGCCTTG	0.666	0.719	-0.432	0.311	-0.57	2.25	2.75	4.56	2.5	4.19
CCTAGCACGCCAGGGTCACTCAAGCATTTCGCTT	1.59	1.52	-0.519	1.79	-1.1	2.81	0.36	0.763	-0.35	-0.137
GGAACGAGGGCAAAGTTGATAGAATCTGTCGACG	1.44	1.1	-0.584	1.01	-0.45	4.17	6.84	7.15	6.22	7.35

Sequence	PBM binding z-score [1]	PBM binding z-score [2]	PBM binding z-score [3]	PBM binding z-score [4]	PBM binding z-score [5]	PBM binding z-score [6]	PBM binding z-score [7]	PBM binding z-score [8]	PBM binding z-score [9]	PBM binding z-score [10]
TTACCAAGGAGAGCTGAGGTCGTTGATCCAACTC	0.524	-0.0675	-0.298	0.248	-1.1	0.632	-0.233	0.453	0.297	0.316
CTCGAAAGGTCGTGCTGAGGTGAGTATACCAAAC	4.89	3.82	0.000478	3.31	-0.153	4.82	2.58	3.85	1.23	2.67
CCTCGGAGGACAACAGGAGGTCAGAGCAGCCAGA	1.3	1.9	1.9	1.4	-0.432	2.01	0.586	0.217	-0.349	-0.371
CCTCGGACGACAACAGGAGGTCAGAGCTGCCAGA	0.715	1.65	1.91	1.42	0.113	1.73	0.478	-0.0139	-0.511	-0.34
TCTTGTAGATCAATAGAGATTAAGAAAGTGCGCT	-0.285	0.252	-0.543	-0.171	-0.122	-0.000927	0.302	1.34	2.5	2.08
CCTGCTAGGTCATGGTGAGCTAATCTACAGTATG	3.57	2.37	-0.17	1.56	-0.467	3.41	2.55	2.76	0.872	1.78
TCTTGTTGATCAGCAGGTTAAGAAAGCTGGCCAA	0.582	0.423	-0.308	0.784	-0.493	0.727	-0.682	1.17	2.56	1.66
AGAACGAGGGCACCCTGAGTTGATAGCAGAGTAG	0.236	0.52	-0.169	-0.0951	-0.924	1.6	1.55	1.27	0.134	0.693
ACTAGCAGGCCAAGTTTGGGTCACTCAGACAAAG	-0.039	0.195	-0.331	0.306	-1.05	1.27	0.233	0.225	-0.237	-0.185
CGTCCAAGGTCAATGCTAGGTCAGAGAAAGCATT	6.97	5.95	2.67	4.32	0.8	5.25	4.39	4.86	1.59	3.76
GCTGACAGGTGAAACGCAGGTAACTCAGGGTGGC	-0.217	0.213	-0.763	-0.392	-0.869	0.868	0.373	-0.307	-0.779	-0.533
CCTACTGGGCCATTCAGGGGTCATTGATCATATG	3.39	3.59	3.43	4.16	-0.118	4.49	2.95	3.73	1.27	2.64
GTGACTGGGGCATCAGCAGGTTACCATAACTTAA	0.0842	0.236	-0.049	0.942	-0.399	1.75	1.86	1.89	0.217	0.996
ATACCAAGGTGATCGTGAGGTCGTAGATACTAAC	1.57	1.07	0.236	0.929	-0.173	1.73	0.732	0.484	-0.23	-0.092
CCTAGCAGGCCAAGCTGGGTCACTCAAGGCTTGA	1.55	0.966	-0.429	0.821	-1.36	1.82	-0.199	0.0206	-0.847	-0.107
AGAATGAGGTTACCAAAGATCTGGGAAACGCTTG	1.57	2.23	-0.414	1.23	-0.401	3.4	2.74	2.37	0.756	1.91
TAGCCTAGGTCATGCGGGCCACTATAGTGTCGGC	4.19	3.36	0.309	1.86	-0.164	3.55	2.41	2.65	0.295	1.5
GCAGACAGGTGAAACGCAGGTGACTCAGGGTGGC	0.0191	0.00841	-0.506	-0.401	-1.12	1.18	0.635	0.413	-0.264	-0.0702
CCTACTGGGACAAAAAGGTCATTGATGCCGATAA	3.77	4.52	4.09	4.16	0.878	4.96	3.4	4.19	2.01	3.72
CCTTACGGGTCACAAGGTTATAGCACGACGAGCG	5.77	4.34	0.422	3.65	0.114	5.46	5.45	5.85	2.52	4.65
TAGCCTAGGTCATTCAGTGGCCAGTATAGAAAGC	4.21	3.55	0.592	2.39	0.554	3.44	1.95	2.24	0.522	1.51
TCTGTTAGTTGAAGGGCAACCGACGAGTCCGTTT	0.758	0.866	0.374	0.639	0.983	0.837	-0.0567	1.91	3.09	2.14
GCATATAGGTGATACAAGGTGAAAGTCCGATTGT	1.98	0.421	-0.185	0.234	-0.213	2.26	1.73	2.17	0.808	1.33
ATCTCTAGGTAACCAAGTTCAGTGAATGCCGAAC	0.707	1.04	0.708	0.638	0.763	1.33	0.617	0.913	0.376	0.682
